# Results taken from PubChem BioAssay AID1159580 (chemical genetic matrix, 2015).
# “And” between values parts separate entries of the source, which are not always exact repeats. Identical values can stand only once. In all, about 5,500 compounds went through this assay and about 2,000 (36%) were called active. Inconclusive results (about 18%) are left out. The list shows a part of the results. Values without a mark were called inactive. Rule as the data show it: active = normalized growth mostly below about 0.91 (no sharp cut-off); inconclusive = no clear call, values can overlap the other calls; inactive = mostly above about 0.92.
# Test: chemical genetic growth profiling, strain panel (AID 1159580);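 also: tested at 20 µM; growth read once vehicle control cultures reached saturation at 30 °C; 1 = growth at the plate median or of vehicle wells; lower values mean less growth of the strain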
# Conditions: S. cerevisiae deletion strains, growth OD
compound,measurement,setting,value
O=C1C(Cl)=C(Cl)C(=O)C(Cl)=C1Cl,normalized growth,"locus YAL013W, strain DEP1, hits give low values",0.483 (active)
same,normalized growth,"locus YAL021C, strain ccr4, hits give low values",0.883 (active)
same,normalized growth,"locus YAL026C, strain drs2, hits give low values",0.831 (active)
same,normalized growth,"locus YAL030W, strain snc1, hits give low values",0.986
same,normalized growth,"locus YBL061C, strain skt5, hits give low values",0.994
same,normalized growth,"locus YBR009C, strain hhf1, hits give low values",0.843 (active)
same,normalized growth,"locus YBR021W, strain FUR4, hits give low values",0.293 (active)
same,normalized growth,"locus YBR023C, strain chs3, hits give low values",0.927
same,normalized growth,"locus YBR171W, strain sec66, hits give low values",0.967
same,normalized growth,"locus YBR229C, strain ROT2, hits give low values",0.979
same,normalized growth,"locus YBR231C, strain swc5, hits give low values",0.96
same,normalized growth,"locus YBR279W, strain paf1, hits give low values",0.929 (active)
same,normalized growth,"locus YCL011C, strain gbp2, hits give low values",0.865 (active)
same,normalized growth,"locus YCL016C, strain dcc1, hits give low values",0.919
same,normalized growth,"locus YCL029C, strain bik1, hits give low values",0.929
same,normalized growth,"locus YCL069W, strain vba3, hits give low values",0.985
same,normalized growth,"locus YCR088W, strain abp1, hits give low values",0.949
same,normalized growth,"locus YDL005C, strain med2, hits give low values",1
same,normalized growth,"locus YDL035C, strain GPR1, hits give low values",0.525 (active)
same,normalized growth,"locus YDL040C, strain nat1, hits give low values",0.976
same,normalized growth,"locus YDL074C, strain BRE1, hits give low values",0.531 (active)
same,normalized growth,"locus YDL101C, strain DUN1, hits give low values",0.941
same,normalized growth,"locus YDL134C, strain PPH21, hits give low values",0.499 (active)
same,normalized growth,"locus YDL185W, strain tfp1, hits give low values",0.118 (active)
same,normalized growth,"locus YDL192W, strain arf1, hits give low values",0.239 (active)
same,normalized growth,"locus YDR001C, strain nth1, hits give low values",0.991
same,normalized growth,"locus YDR069C, strain doa4, hits give low values",0.92
same,normalized growth,"locus YDR101C, strain arx1, hits give low values",0.881 (active)
same,normalized growth,"locus YDR137W, strain rgp1, hits give low values",0.978
same,normalized growth,"locus YDR150W, strain NUM1, hits give low values",0.79 (active)
same,normalized growth,"locus YDR159W, strain sac3, hits give low values",1.03
same,normalized growth,"locus YDR162C, strain NBP2, hits give low values",0.384 (active)
same,normalized growth,"locus YDR195W, strain ref2",0.894
same,normalized growth,"locus YDR297W, strain sur2, hits give low values",0.997
same,normalized growth,"locus YDR318W, strain mcm21, hits give low values",0.181 (active)
same,normalized growth,"locus YDR334W, strain swr1, hits give low values",0.98
same,normalized growth,"locus YDR335W, strain msn5, hits give low values",0.963
same,normalized growth,"locus YDR388W, hits give low values",0.164 (active)
same,normalized growth,"locus YDR392W, strain spt3, hits give low values",0.686 (active)
same,normalized growth,"locus YDR502C, strain sam2, hits give low values",0.61 (active)
same,normalized growth,"locus YEL003W, strain gim4, hits give low values",0.881 (active)
same,normalized growth,"locus YEL037C, strain rad23, hits give low values",0.99
same,normalized growth,"locus YEL061C, strain CIN8 (second series), hits give low values",0.954
same,normalized growth,"locus YEL061C, strain CIN8, hits give low values",0.711 (active)
same,normalized growth,"locus YER015W, strain faa2, hits give low values",0.878 (active)
same,normalized growth,"locus YER016W, strain bim1, hits give low values",0.979
same,normalized growth,"locus YER110C, hits give low values",0.704 (active)
same,normalized growth,"locus YER111C, strain swi4, hits give low values",0.993
same,normalized growth,"locus YER155C, strain BEM2 (second series), hits give low values",0.763 (active)
same,normalized growth,"locus YER155C, strain BEM2, hits give low values",0.509 (active)
same,normalized growth,"locus YER167W, strain BCK2, hits give low values",0.198 (active)
same,normalized growth,"locus YFR010W, strain ubp6, hits give low values",0.891 (active)
same,normalized growth,"locus YGL078C, strain dbp3, hits give low values",0.077 (active)
same,normalized growth,"locus YGL086W, strain mad1, hits give low values",0.252 (active)
same,normalized growth,"locus YGL167C, strain pmr1, hits give low values",0.982
same,normalized growth,"locus YGL173C, strain kem1, hits give low values",0.958
same,normalized growth,"locus YGL227W, strain vid30, hits give low values",0.997
same,normalized growth,"locus YGL240W, strain doc1, hits give low values",0.99
same,normalized growth,"locus YGL248W, strain PDE1, hits give low values",0.502 (active)
same,normalized growth,"locus YGL253W, strain hxk2, hits give low values",0.993
same,normalized growth,"locus YGR078C, strain PAC10, hits give low values",0.226 (active)
same,normalized growth,"locus YGR135W, strain pre9, hits give low values",0.335 (active)
same,normalized growth,"locus YGR229C, strain SMI1, hits give low values",0.0849 (active)
same,normalized growth,"locus YGR252W, strain gcn5, hits give low values",0.195 (active)
same,normalized growth,"locus YHR013C, strain ard1, hits give low values",0.829 (active)
same,normalized growth,"locus YHR027C, strain rpn1, hits give low values",0.904 (active)
same,normalized growth,"locus YHR030C, strain SLT2, hits give low values",0.281 (active) and 0.105 (active)
same,normalized growth,"locus YHR079C, strain IRE1 (second series), hits give low values",0.91 (active)
same,normalized growth,"locus YHR079C, strain IRE1, hits give low values",0.129 (active)
same,normalized growth,"locus YHR094C, strain hxt1, hits give low values",0.614 (active)
same,normalized growth,"locus YHR129C, strain ARP1, hits give low values",0.655 (active)
same,normalized growth,"locus YHR142W, strain chs7, hits give low values",0.928
same,normalized growth,"locus YHR200W, strain rpn10, hits give low values",0.27 (active)
same,normalized growth,"locus YIL066C, strain RNR3, hits give low values",0.634 (active)
same,normalized growth,"locus YIL073C, strain SPO22, hits give low values",0.5 (active)
same,normalized growth,"locus YIL125W, strain kgd1, hits give low values",0.0634 (active)
same,normalized growth,"locus YIR030C, strain dcg1, hits give low values",0.85 (active)
same,normalized growth,"locus YJL092W, strain hpr5, hits give low values",0.94
same,normalized growth,"locus YJL095W, strain BCK1 (second series), hits give low values",0.978
same,normalized growth,"locus YJL095W, strain BCK1, hits give low values",0.724 (active) and 0.122 (active)
same,normalized growth,"locus YJL115W, strain asf1, hits give low values",0.979
same,normalized growth,"locus YJL129C, strain trk1, hits give low values",1
same,normalized growth,"locus YJL134W, strain LCB3, hits give low values",0.937
same,normalized growth,"locus YJL154C, strain vps35, hits give low values",0.984
same,normalized growth,"locus YJL164C, strain tpk1, hits give low values",0.892 (active)
same,normalized growth,"locus YJL166W, strain qcr8, hits give low values",0.871 (active)
same,normalized growth,"locus YJL168C, strain set2, hits give low values",0.8 (active)
same,normalized growth,"locus YJL187C, strain SWE1 (second series), hits give low values",0.982
same,normalized growth,"locus YJR043C, strain POL32, hits give low values",0.671 (active)
same,normalized growth,"locus YJR066W, strain TOR1, hits give low values",0.0486 (active)
same,normalized growth,"locus YJR075W, strain HOC1, hits give low values",0.566 (active)
